According to PMC4336329 (PLoS ONE, 2015):
About 14,000 (4.5%) of roughly 310,000 compounds showed an effect of 50% or more. The effect is printed as a negative number. The full list was thinned out, with strong results kept by preference.

Target: human ether-à-go-go-related gene (hERG) potassium channel (human, UniProt Q12809)
Assay: primary screen, population patch clamp on CHO cells stably expressing hERG; higher = less effect of the substance
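Also: peak tail current of the secondary pulse compared with the same well before compound.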

Sequence of human ether-à-go-go-related gene (hERG) potassium channel (Q12809 whole entry, looked up): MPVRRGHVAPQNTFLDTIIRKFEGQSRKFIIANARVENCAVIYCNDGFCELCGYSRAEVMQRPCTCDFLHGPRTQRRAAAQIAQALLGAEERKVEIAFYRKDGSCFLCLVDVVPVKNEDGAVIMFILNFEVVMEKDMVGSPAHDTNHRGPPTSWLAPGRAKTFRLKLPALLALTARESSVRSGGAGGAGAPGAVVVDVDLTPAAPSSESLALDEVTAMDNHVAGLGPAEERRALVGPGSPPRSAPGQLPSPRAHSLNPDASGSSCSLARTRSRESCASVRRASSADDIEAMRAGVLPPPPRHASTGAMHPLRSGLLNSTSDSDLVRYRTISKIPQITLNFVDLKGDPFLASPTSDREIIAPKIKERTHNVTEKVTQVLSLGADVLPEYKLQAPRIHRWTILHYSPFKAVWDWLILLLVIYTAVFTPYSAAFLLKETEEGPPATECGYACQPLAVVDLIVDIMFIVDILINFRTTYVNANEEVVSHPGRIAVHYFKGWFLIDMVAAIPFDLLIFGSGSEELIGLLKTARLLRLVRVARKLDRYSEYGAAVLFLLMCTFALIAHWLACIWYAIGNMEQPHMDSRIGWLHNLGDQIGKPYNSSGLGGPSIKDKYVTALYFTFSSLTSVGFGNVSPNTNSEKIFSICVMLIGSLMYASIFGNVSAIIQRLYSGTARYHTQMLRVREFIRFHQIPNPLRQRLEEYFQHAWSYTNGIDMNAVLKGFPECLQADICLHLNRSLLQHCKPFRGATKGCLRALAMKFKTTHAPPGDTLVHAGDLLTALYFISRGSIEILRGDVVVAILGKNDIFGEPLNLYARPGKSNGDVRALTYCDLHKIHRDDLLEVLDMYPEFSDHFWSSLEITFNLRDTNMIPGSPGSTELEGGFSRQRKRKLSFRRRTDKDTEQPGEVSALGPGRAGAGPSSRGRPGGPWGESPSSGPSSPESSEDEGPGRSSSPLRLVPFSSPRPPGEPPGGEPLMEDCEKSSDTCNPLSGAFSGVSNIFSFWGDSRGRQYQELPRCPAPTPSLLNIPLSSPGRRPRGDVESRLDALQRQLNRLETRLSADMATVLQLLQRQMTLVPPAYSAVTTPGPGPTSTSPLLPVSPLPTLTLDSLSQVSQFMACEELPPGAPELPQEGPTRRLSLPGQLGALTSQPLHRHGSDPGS

Compound	hERG current change (%, negative = inhibition) at 10uM [%]
O=C(NCc1ccco1)c1cc2ccccc2o1	11.8
CC(C)(C)n1nnnc1C(c1cccnc1)N1CCN(c2cccc(C(F)(F)F)c2)CC1.Cl (stereo not drawn)	-53.3
Cc1ccc(-n2nnnc2SCC(=O)NC2CCCc3ccccc32)c(C)c1 (stereo not drawn)	-7.69
CC(C)C[C@@H](CO)N1CCN(Cc2ccc(Br)cc2)CCC1=O	-13.5
CCN1CCN(Cc2ccc(NC(=O)Nc3ccc(SC)cc3)cc2)CC1	-44.5
CCOC(=O)[C@H]1[C@H]2COc3ccc(Cl)cc3[C@@H]2N2C(=O)c3cc(C)ccc3NC(=O)[C@@]12C	5.63
O=C1COc2ccc(C(=O)COC(=O)CNC(=O)c3ccccc3)cc2N1	-4.81
Cc1cc(C)cc(NC(=S)N(C)C)c1	-5.83
O=S(=O)(NCCc1cn2ccccc2n1)c1ccc(-c2ccccc2)cc1	-62
S=C(Nc1ccc(Cl)cc1)N(CCCN1CCOCC1)Cc1cccs1	-32.4
CC(Oc1cccc(Cl)c1)C(=O)Nc1ccncc1 (stereo not drawn)	3.81
CCCc1cc(C(=O)N2CCCC(N3CCN(c4ccccc4C)CC3)C2)n(C)n1 (stereo not drawn)	-35.8
Cn1cnc2c1c(=O)n(CC(O)CO)c(=O)n2C (stereo not drawn)	23
COc1ccc(/C=C/CN2CCN(CCc3ccccc3)C(CCO)C2)cc1 (stereo not drawn)	-71.9
CC(=O)Nc1sc2c(c1CN1CCN(C)CC1)CCCC2	-1.92
COc1ccc(Cl)cc1NC(=O)CN(C)C(=O)c1ccc(COc2ccccc2)cc1	13.5
CCOC(=O)c1ccc(-n2c(CN3CCN(CC)CC3)nc3ccc([N+](=O)[O-])cc3c2=O)cc1	-55
CC(C)c1ccc(NC(=O)c2cccc(NC3=NC4CS(=O)(=O)CC4S3)c2)cc1 (stereo not drawn)	-11.1
Cl.FC(F)(F)c1cccc(N2CCNCC2)c1	-13.3
Cc1ccc2c(c1)C1CN(C)CCC1N2S(=O)(=O)c1cccc(C(F)(F)F)c1 (stereo not drawn)	-40.1
COc1ccccc1NS(=O)(=O)c1cc(-c2cc(C)no2)ccc1OC	-5.52
CCCNS(=O)(=O)c1ccc(OCC(=O)N2CCc3ccccc3C2)c(C)c1	-65.9
COc1cc(/C=C/C(=O)Nc2cc(S(=O)(=O)N3CCOCC3)ccc2N2CCCC2)cc(OC)c1OC	24

Compound	hERG current change (%, negative = inhibition) at 10uM [%]
COc1cc(OC)cc(C(=O)N[C@H](C(=O)Nc2ccc(NC(C)=O)cc2)C(C)C)c1	13
O=C(c1cc(Cl)nc2ccccc12)N1CCN(Cc2ccc3c(c2)OCO3)CC1	-37.9
Cc1cccc(NC(=S)NCCN(C2CCCCC2)C2CCCC2)c1	-70.3
CCN1CCc2c(sc(NC(=O)C3CCCCC3)c2C(=O)OC)C1.Cl	-17.4
Cc1ccnc(SCCn2c(N3CCN(C)CC3)nc3c2c(=O)n(C)c(=O)n3C)n1	13.6
Br.Cc1ccccc1OCC(=O)NN1Cc2ccccc2C1=N	-0.416
Cc1cccc(C)c1NC(=O)N1C2CCC1CC(O)(c1cccnc1)C2 (stereo not drawn)	20.2
Cn1c(=O)c2c(ncn2CC(=O)N(Cc2ccccc2)c2ccccn2)n(C)c1=O	-50.7
O=C(c1ccc(F)cc1)N1CCN(Cc2ccccc2)CC1	0.241
C=CCN1C(=O)C(CC(=O)O)SC1=Nc1c(C)n(C)n(-c2ccccc2)c1=O (stereo not drawn)	1.73
CCN(CC)C(=O)Cn1c(=O)n(CCC(=O)Nc2ccc(F)cc2)c(=O)c2sccc21	14.9
CC1(C)SC2c3ccccc3C(=O)N2[C@@H]1C(=O)NC1CC1 (stereo partly drawn)	9.97
COCC(C)NCc1cc(Br)ccc1OC.O=C(O)C(=O)O (stereo not drawn)	8.73
COc1ccc(N(CC(=O)Nc2ccc3c(c2)OCCO3)S(=O)(=O)c2c(C)noc2C)cc1	-6.74
CCc1nnc2n1N=C(c1ccc([N+](=O)[O-])cc1)CS2	-65.5
COc1ccc(F)cc1C(=O)C1CCCN(C(=O)C2=C(C)OCCO2)C1 (stereo not drawn)	1.15
CCOc1ccc(C(=S)N2CCN(C)CC2)cc1	-82.2
Cc1ccccc1CSc1nnc2ccc(-c3ccncc3)nn12	-20.8
O=C(CN1CCCCC1)Nc1ccc(NC(=O)c2ccc(Cl)cc2)cc1Cl	13.7
Cc1sc2ncnc(N3CCOCC3)c2c1C	-13.7
CCCCn1c(=O)c(C(=O)NCc2ccncc2)c(O)c2ccccc21	-44
CC(C)c1ccc(NC(=O)C(c2ccccc2)N2CCN(C(=O)c3ccco3)CC2)cc1 (stereo not drawn)	-69.8
Cc1ccc(NC(=O)COc2ccc(Br)cc2C)cc1	0.803

Compound	hERG current change (%, negative = inhibition) at 10uM [%]
Cn1c(SCc2ccc(Br)cc2)nnc1-c1ccccn1	-19.4
Cc1ccc2nc(CCc3nc4ccc(C)cc4o3)oc2c1	4.09
Cc1c(CN2CCN(CC(C)(C)C)C(CCO)C2)[nH]c2ccccc12 (stereo not drawn)	12.2
N/C(Cc1ccc([N+](=O)[O-])cc1)=N\OC(=O)CC1CCCCC1	-68.5
COc1ccc(Cc2nc(C(=O)Nc3ccc(Cl)cc3)cs2)cc1	-42.8
Cc1noc(C)c1C(=O)OCC(=O)c1cc(C)n(Cc2ccccc2Cl)c1C	-7.65
Cc1cccc(N=Nc2ccc(O)c3ncccc23)c1	-8.51
Cc1ccc2c(c1)nnn2C1CCN(CC(=O)NNC(=O)c2ccco2)CC1	37.1
COc1ccc2c(c1)C(=O)[C@H](O)[C@@H](c1ccc(OC)c(Br)c1)O2	12.9
CCCCC(=O)Nc1nc(C)c(-c2csc(Nc3cc(OC)ccc3OC)n2)s1	5.95
CCCn1c(SCC(=O)Nc2sc(C)c(C)c2C#N)nnc1C(C)C	-9.76
Cc1ccc(CSc2nnc(-c3ccccn3)n2C)cc1	-3.39
N#Cc1ccc(-c2ccc3c(c2)OCO3)nc1SCC(=O)OCc1ccccc1	9.22
Cc1ccc(C(CCNC(C)c2cccs2)c2ccco2)cc1 (stereo not drawn)	-57.1
COCCn1c(SCC(=O)N2CCCC2)nc2c([nH]c3ccccc32)c1=O	-61.3
CN(CCOc1ccccc1)C(=O)c1cc([N+](=O)[O-])ccc1N1CCOCC1	-27.3
Cc1ccc(N=Nc2c(O)[nH]c(=O)[nH]c2=O)c([N+](=O)[O-])c1	-5.68
COCCNC(=S)Nc1cc(OC)c(NC(=O)c2ccco2)cc1OC	-3.62
O=C(Nc1ccc(Oc2ccccc2)nc1)C1CCN(Cc2ccco2)CC1	-30.8
Cc1cccc(NC(=O)c2nc[nH]c2C(=O)N2CCC(C)CC2)c1	1.29
O=C(Nc1ccc2c(c1)OCO2)C1CCCCC1	0.102
Cc1csc(NC(=O)CSc2ccc(-c3ccccc3)nn2)n1	-66.9
CSc1ccc(C(=O)C2CCCN(C(=O)Cn3cnnn3)C2)cc1 (stereo not drawn)	-12.8

Compound	hERG current change (%, negative = inhibition) at 10uM [%]
CCOc1ccccc1N(CC(=O)NC1CCCC1)C(=O)CCCC(=O)Nc1ccccn1	-8.6
COP(=O)(OC)C(NS(=O)(=O)c1ccccc1)C(Cl)(Cl)Cl (stereo not drawn)	23.8
Cc1ccc(S(=O)(=O)CCC(=O)Nc2ccc3nc(C)sc3c2)cc1	3.75
Cc1ccc(C(=O)C2CCN(CC(=O)N3CCN(c4ccc(F)cc4)CC3)CC2)cc1	-73.7
Cc1cccc(NC(=O)C2CCN(C(=O)[C@@H]3Cc4ccccc4CN3)CC2)c1	-67.2
CCOc1ccc(C(=O)C[n+]2cccc3cc(C)ccc32)cc1.[Br-]	-47.9
CCc1ccc(N(CC(=O)NC(C)C)C(=O)CCC(=O)Nc2nccs2)cc1	13.4
CCOCCn1c(SC(C)C(C)=O)nc2c1c(=O)[nH]c(=O)n2C (stereo not drawn)	-42.8
COc1cccc(-n2c(SCC(N)=O)nnc2-c2ccco2)c1	13.7
COc1ccccc1NC(=S)NNC(=O)c1ccccc1	-1.04
CCN1CCCC1CN(Cc1cc2ccc(C)cc2[nH]c1=O)C(=S)Nc1ccc(OC)cc1 (stereo not drawn)	25.3
Cc1cccc(-c2cc3nc(C)cc(NCCCN(C)C)n3n2)c1	-38.1
CN(CC1CCCN(CCc2ccc(Cl)cc2)C1)C(=O)c1ccc2nc[nH]c2c1 (stereo not drawn)	-34.1
CN1CCN(CCC(=O)N2c3ccccc3Sc3ccc(Cl)cc32)CC1	-48.9
Cc1ccc(NC(=O)Cn2nnc(-c3ccccc3NC(=O)c3cccs3)n2)cc1	21.7
O=C(Nc1ccc(N2CCCC2)c(Cl)c1)c1ccc2c(c1)OCCO2	11.8
COC(=O)c1ccc(Cn2nnc3c(=O)[nH]c(C4CCN(S(=O)(=O)c5ccc(F)cc5)CC4)nc32)cc1	-70.3
COc1ccc(N(C(=O)CNC(=O)c2cccs2)C(C(=O)NCC2CCCO2)c2ccccc2)cc1OC (stereo not drawn)	4.94
CC(C)CN1C(=O)c2ccc(C(=O)Nc3ccccn3)cc2C1=O	-14.7
CSc1snnc1-c1ccccc1	25.6
O=C(c1cccc(COc2cccc3ccccc23)c1)N1CCCC1	-4.59
